Several values for one entry are separate records, joined by “and”; a condition that tells them apart may be missing. Equal entries are not always repeated. Results filed as inconclusive are left out. Entries that show only a call come without a potency. Activity calls are given as the source filed them. Calls come from the whole dose curve; as a rule, active = well fitted cell-killing curve with a large enough effect in the repeat runs; inconclusive = weak or mixed curves, or effect the other way; inactive = flat fitted curve, though single readings scatter.
assay: qHTS assay to identify small molecule agonists of the constitutive androstane receptor (CAR) signaling pathway - cell viability counter screen (AID 1224836); conditions: HepG2-CYP2B6-hCAR viability, CellTiter-Fluor, 23 h, PK11195 added to every well; series mostly up to 92.4 µM; note: nearly all actives have a fitted effect of over 45% in size
Excerpt: U.S. Tox21 Program National Center for Advancing Translational Sciences [NCATS] NIH Chemical Genomics Center [NCGC] U.S. Environmental Protection Agency [EPA] National Institutes of Environmental Health Sciences [NIEHS] National Toxicology Program [NTP] U.S. Food and Drug Administration [FDA] Tox21 Assay Overview: The constitutive androstane receptor (CAR) is a nuclear receptor which regulates multiple drug metabolizing enzymes (DMEs) and transporters. Activating CAR will generally increase the transcription and subsequent translation of CYP2B6 and CYP3A4. These two DMEs represent about 50% of the drug metabolizing potential in the body. […] Recently, there have also been studies performed indicating CARs role in energy metabolism and cancer therapy. Therefore, inducing CARs activity could have a potential effect on diabetes and cancer. Identifying environmental toxins and compounds which modulate CAR, through the use of the Tox21 10K compound collection, will be an important step in determining the toxicity and potential therapeutic effects these factors will have on the human body. To differentiate true CAR agonists from cytotoxic substances, the assay is multiplexed with a cell viability assay.
Tox21 Assay Protocol Summary: A double-stable (hCAR and CYP2B6-2.2kb) transfected cell line, derived from human hepatoma (HepG2) cells, was utilized for the duration of the quantitative high-throughput screens. The HepG2-CYP2B6-hCAR cells were dispensed at 2500 cells/4 uL/well in 1536-well white solid bottom plates using a Multidrop Combi. After the assay plates were incubated at 37 C/5% CO2 for 4 hrs, 23 nL of compounds at 15 concentrations (from 5-48 columns) or positive control (from 1 to 4 columns) were transferred to the assay plates using a Pintool station. One uL of PK11195 (final concentration = 0.75 uM) was added, using a Flying Reagent Dispenser, inside each well. After a 23 hr incubation period at 37 C/5% CO2, 1 uL of CellTiter-Fluor reagent was added into each well of the assay plates using a Flying Reagent Dispenser. The fluorescence intensity in the plates was then measured using a ViewLux plate reader.
Potency is the fitted concentration of half-maximal effect.

SMILES	Potency	viability change, negative = cytotoxic
CC(C)CCOCc1ccccc1	inactive	
NCCO	inactive	
c1ccc2cc3c(ccc4ccccc43)cc2c1	inactive	
COC(=O)/C=C/c1ccccc1	inactive	
CC[C@H]1CN2CCc3cc(OC)c(OC)cc3[C@@H]2C[C@@H]1C[C@H]1NCCc2cc(OC)c(OC)cc21	24.4 nM (active) and 150 nM (active)	
CCCCOCCOC(=O)c1ccccc1C(=O)OCCOCCCC	inactive	
NC(Cc1ccc(Cl)cc1)C(=O)O (stereo not given)		1.54% [at 0.349 µM] (inactive)
Oc1ccc(Cl)cc1Cc1cc(Cl)ccc1O	inactive	
CC(COc1ccccc1)N(CCCl)Cc1ccccc1 (stereo not given)	inactive	
CC(=O)CC(=O)Nc1ccc2[nH]c(=O)[nH]c2c1	inactive	
CC1COc2c(N3CCN(C)CC3)c(F)cc3c(=O)c(C(=O)O)cn1c23 (stereo not given)	inactive	
O=C(O)c1cc(Cl)cc(Cl)c1	inactive	
CC(C(O)c1ccc(O)cc1)N1CCC(Cc2ccccc2)CC1 (stereo not given)	inactive	
CN(C)c1ccc2nc3ccc(=[N+](C)C)cc-3sc2c1	24.3 µM (active) and 13.3 µM (active)	
OCC(CO)N[C@H]1C[C@](O)(CO)[C@@H](O)[C@H](O)[C@H]1O	inactive	
COC(=O)[C@H]1[C@H]2C[C@@H]3c4[nH]c5cc(OC)ccc5c4CCN3C[C@H]2C[C@@H](OC(=O)c2cc(OC)c(OC)c(OC)c2)[C@@H]1OC	inactive	
CC(=O)Nc1ccc(C(=O)CCl)cc1	inactive	
CC[C@@H](N)CO	inactive	
COC(c1ccccc1)(c1ccccc1)[C@H](Oc1nc(C)cc(C)n1)C(=O)O	inactive	
CCC(CO)(CO)COCC(CC)(CO)CO	inactive	

SMILES	Potency	viability change, negative = cytotoxic
C=CS(=O)(=O)O	inactive	
O	inactive	
C[N+]1([O-])CCOCC1	inactive	
C=CC(=O)OCCCCCCOC(=O)C=C	inactive	
C=C(C)C(=O)O	inactive	
CCC(=O)/C=C/C1C(C)=CCCC1(C)C (stereo not given)	inactive	
Oc1c(Cl)cc(Cl)c(Cl)c1Cc1c(O)c(Cl)cc(Cl)c1Cl	7.67 µM (active)	
CC(C)C(=O)c1c(C(C)C)nn2ccccc12	inactive	
CCCCCCCCCCCCCCCCCl		-1.15% [at 19 µM] (inactive)
Nc1nc2ccccc2[nH]1	inactive	
CC(N)=O	inactive	
O=C(Oc1ccccc1)c1ccccc1O	inactive	
O=C(O)CCc1ccccc1	inactive	
CC(C)(O)CCC(C)(C)O	inactive	
COc1ccc(Cc2cnc(N)nc2N)cc1OC	inactive	
CCN(CC)C(=O)Nc1ccc(OCC(O)CNC(C)(C)C)c(C(C)=O)c1 (stereo not given)	inactive	
O=c1n(CC2CO2)c(=O)n(CC2CO2)c(=O)n1CC1CO1 (stereo not given)	54.2 µM (active) and 61.1 µM (active)	
CCCCCCCCCCCCc1ccccc1O	inactive	
CC(C)(C)NCC(O)COc1ccccc1OCC1CCCO1 (stereo not given)	inactive	
C/C=C/c1ccc(OCC)c(O)c1	inactive	
